Laboratory results as given in PubChem BioAssay (NCI).
The panel holds about 83,000 compounds, 20% with a hit somewhere; the sample as a whole holds those more often.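 Compound tested at a single concentration for 48 hours in 96-well plates; a percent growth value below 10 was scored as active.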 Calls of active or inactive are those of the source.

Test system: NCI-H460 lung
Assay: NCI-60 one-dose screen, 48 h (100 = growth as untreated, 0 = no growth, -100 = all killed)
Conditions: 10 µM unless noted

Row | SMILES | growth
1 | CN(C)c1nc(NCCNS(=O)(=O)c2ccc(C3=Nc4c(N)nc(N)nc4NC(c4ccc(C(F)(F)F)cc4)C3)cc2)nc(Nc2ccc(F)cc2)n1 (stereo not drawn) | -7.38% (active)
2 | COc1ccc(-c2nc3cc(C)ccc3n2CC(=O)N=Nc2c(O)[nH]c3ccccc23)cc1 | -17.7% (active)
3 | NS(=O)(=O)c1ccc(CCNC(=O)CSc2ccc(-c3ccc(Br)cc3)nn2)cc1 | 51.4% (inactive)
4 | O=C(COc1ccc2c(c1)CCCC(=O)N2)NCc1ccccc1 | 104% (inactive)
5 | CC1=C(C#N)C2=NNCC(c3ccccc3)=NN2C(c2ccccc2)=C1 | 111% (inactive)
6 | CC1CCCCN1CCCNC(=O)N/C(N)=N/c1nc2ccccc2s1 (stereo not drawn) | 42.2% (inactive)
7 | Cc1nc(Nc2ccccn2)sc1C(=O)CC(SCC(=O)Nc1ccc(Cl)cc1)c1ccccc1F (stereo not drawn) | 6.78% (active)
8 | CCCSc1nc(Nc2ccc(S(N)(=O)=O)cc2)c(C#N)c(-c2cc(OC)c(OC)c(OC)c2)n1 | 16.5% (inactive)
9 | Clc1cccc(N/N=C/c2c[nH]c3ccc(Br)cc23)n1 | 12.9% (inactive)
10 | Cc1ccc(S(=O)(=O)c2nc(S(=O)(=O)c3ccc(C)cc3)c(N3CCN(C)CC3)s2)cc1 | 40.1% (inactive)
11 | COc1c(F)ccc(C(=O)Nc2ccc3nc(NC(=O)C4CCCN(S(=O)(=O)c5ccc(C(F)(F)F)cc5)C4)sc3c2)c1F (stereo not drawn) | 78% (inactive)
12 | COc1ccc(-c2ccnc(SCc3cc4ccccc4[nH]c3=O)n2)cc1 | 33.6% (inactive)
13 | Cc1ccc(C2=NN(c3nc(-c4cc5ccccc5oc4=O)cs3)C(c3ccc(C)cc3)C2)cc1 (stereo not drawn) | 120% (inactive)
14 | COc1c(F)ccc(C(=O)Nc2ccc3nc(NC(=O)C4CCCN(S(=O)(=O)c5cccc(C(F)(F)F)c5)C4)sc3c2)c1F (stereo not drawn) | 79.4% (inactive)
15 | Cc1ccc(S(=O)(=O)c2nc(S(=O)(=O)c3ccc(C)cc3)c(Cl)s2)cc1 | 41.5% (inactive)
16 | COc1ccc2c(c1)c(-c1cc3nc(-c4cn(C)c5ncc(Br)cc45)cc(N)n3n1)cn2C | -35.4% (active)
17 | COc1cccc(-c2nc(Nc3ccc(S(N)(=O)=O)cc3)c3ccccc3n2)c1 | 18.4% (inactive)
18 | CCS(=O)(=O)N1CCCC(C(=O)Nc2nc3ccc(NC(=O)c4ccc(F)c(OC)c4F)cc3s2)C1 (stereo not drawn) | 62.5% (inactive)
19 | C=C1CCC2C3(C)COC(c4ccccc4)OC3CCC2(C)C1CC(Sc1ccccc1)C1=CCOC1=O (stereo not drawn) | 84.6% (inactive)

Row | SMILES | growth
20 | Cc1cccc(-c2nc(Nc3cccc(S(N)(=O)=O)c3)c3ccccc3n2)c1 | 37.6% (inactive)
21 | Brc1ccc(-c2n(Cc3ccc4ccccc4c3)c(-c3ccccc3)c(-c3ccccc3)[n+]2Cc2ccc3ccccc3c2)cc1 | -81.3% (active)
22 | Cc1cc2nc3c([nH]c2cc1C)c1ccc(=O)cc1n3CCN(C)C | 2.91% (active)
23 | N=C1N=C(SCc2nc3ccccc3[nH]2)NC(=O)/C1=C/c1ccc(Cl)cc1 | 102% (inactive)
24 | COc1c(F)ccc(C(=O)Nc2ccc3nc(NC(=O)C4CCCN(S(=O)(=O)c5ccc(Br)c(F)c5)C4)sc3c2)c1F (stereo not drawn) | 84.1% (inactive)
25 | C=C1CC[C@@H]2[C@]3(C)COC(c4cn[nH]c4-c4ccc(Br)cc4)O[C@@H]3CC[C@@]2(C)[C@@H]1C/C=C1/C(=O)OCC1O (stereo partly drawn) | -82.3% (active)
26 | Cc1ccc2c(c1)nc(-c1ccccc1)n2CC(=O)N=Nc1c(O)[nH]c2ccc(Br)cc12 | -22.4% (active)
27 | Cn1nc(C(F)(F)F)cc1-c1cc(Cl)c(COc2ccc(Cl)cc2)c(-c2ccc(Cl)c(C(F)(F)F)c2)c1O | -48.1% (active)
28 | Cc1occc1C(=O)NN1C(=O)/C(=C/C=C/c2ccc([N+](=O)[O-])o2)SC1=S | -51.6% (active)
29 | O=c1cc(-c2ccccc2)oc2cc(OCCCC[P+](c3ccccc3)(c3ccccc3)c3ccccc3)cc(O)c12 | -75.8% (active)
30 | COc1c(F)ccc(C(=O)Nc2ccc3nc(NC(=O)C4CCCN(S(=O)(=O)c5cccc(Br)c5)C4)sc3c2)c1F (stereo not drawn) | 80.3% (inactive)
31 | C=C1CC[C@@H]2[C@]3(C)COC(c4cn[nH]c4-c4ccc(F)cc4)O[C@@H]3CC[C@@]2(C)[C@@H]1C/C=C1/C(=O)OCC1O (stereo partly drawn) | -63.5% (active)
32 | CCCCCCCS(=O)(=O)N1CCCC(C(=O)Nc2nc3ccc(NC(=O)c4ccc(F)c(OC)c4F)cc3s2)C1 (stereo not drawn) | 69.7% (inactive)
33 | C=C1CCC2C3(C)COC(c4ccccc4)OC3CCC2(C)C1CC(NCc1ccccc1)C1=CCOC1=O (stereo not drawn) | 97% (inactive)
34 | O=C(/C=C/Nc1ccc2oc(=O)ccc2c1)c1cc2cc(Br)ccc2oc1=O | 114% (inactive)
35 | O=C(Cn1c(/C=C/c2ccccc2)nc2ccccc2c1=O)Nc1ccc(Cl)cc1 | 38.7% (inactive)
36 | CC(C)CCNC(=O)N/C(N)=N/c1nc2ccccc2s1 | 66.5% (inactive)
37 | Cn1cc(-c2cc(N)n3nc(-c4c[nH]c5ccccc45)cc3n2)c2cccnc21 | 2.29% (active)
38 | CN(C)c1nc(NCCNS(=O)(=O)c2ccc(C(=O)/C=C/c3ccc(Cl)cc3)cc2)nc(Nc2ccc(F)cc2)n1 | -67.9% (active)
